# Screening data: PubChem BioAssay, National Center for Advancing Translational Sciences (NCATS)
# Compounds with a hit are over-represented: about 19% of the library has one in this group of screens.
# TDP1 cell CPT – DT40-hTDP1 cell growth loss with CPT | chicken DT40 Tdp1-/-;hTDP1 cells + 20 nM CPT, ATP luminescence, 48 h | Potency, µM (series often up to 46.2 µM), for inactives: at the top dose activity change, negative = growth inhibition, actives largely listed as inhibitors | 420,000 compounds, 12% hits | AID 686979; further: potency means the concentration at half of the fitted maximal effect; nearly all actives have a fitted effect of over 55% in size
#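 Chicken DT40 Tdp1-/- cells stably complemented with human TDP1 were seeded at 400 cells/well in medium containing 20 nM camptothecin, exposed to pin-transferred compounds, and grown at 37 °C for at least 48 hr. Viability was read as ATP luminescence.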
# HT1080NT lethal – kills 2HG-producing HT-1080-NT fibrosarcoma cells; Potency, µM (doses to about 46.1 µM), without a hit: at the top dose activity, negative = less viability, hits mostly cytotoxic; 360,000 compounds, 1.6% hits; AID 686970; HT-1080-NT fibrosarcoma viability, CellTiter-Glo ATP luminescence, 48 h;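 further: NT is the 2HG producing partner of a matched IDH1 knockdown line; potency means the concentration at half of the fitted maximal effect; 0% = DMSO-treated cells and -100% = media-only wells without cells; nearly all actives have a fitted effect of over 55% in size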
#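 750 cells/well, RPMI + 5% FBS; 2 h settle, compound pin-transfer, 48 h at 37 degrees C. CellTiter-Glo 10 min RT, luminescence. Normalized to DMSO and media-only wells.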
# IL-1B inflam inh – blocks inflammasome-driven IL-1 beta release; THP-1 LPS/ATP IL-1B secretion, AlphaLISA, 16 h; hits give low values; activity change, % at 57.5 µM; 360,000 compounds, 4.7% hits; AID 743279; in the data active means activity change below about -50%; inconclusive means mostly about -30% to -49%
#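 Secreted IL-1B measured by AlphaLISA bead assay after 16 h compound exposure of THP-1 cells; compounds (final up to 57.5 uM) added 1 h before LPS (250 ng/mL) and ATP (1.25 mM) stimulation; lower signal means less secretion.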
# DT40 TDP1 no CPT – qHTS for Inhibitors of human tyrosyl-DNA phosphodiesterase 1 (TDP1): qHTS in cells in absence of CPT; DT40 Tdp1-/- hTDP1 cells, no CPT, ATP luminescence, 48 h; Potency, µM (titrated, usually from 46.2 µM), for the others: at the top dose activity change, negative = growth inhibition, most hits filed as inhibitors; 420,000 compounds, 15% hits; AID 686978, 2013; further: potency means the concentration at half of the fitted maximal effect; nearly all actives have a fitted effect of over 55% in size
#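 Stably hTDP1-transfected Tdp1-null chicken DT40 cells were treated with library compounds minus camptothecin and grown for at least 48 hr at 37 °C, after which cellular ATP was quantified by luminescence.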
# HT1080 IDH1KD tx – kills HT-1080 cells with IDH1 knockdown; 360,000 compounds, 2% hits; HT-1080 IDH1 knockdown viability, ATP luminescence, 48 h; Potency, µM (top dose mostly 46.1 µM), for the others: at the top dose activity, negative = toxicity, most hits filed as cytotoxic; AID 686971;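 further: potency means the concentration at half of the fitted maximal effect; 0% = DMSO wells and -100% = cell-free medium wells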
#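 Luminescent ATP read-out (CellTiter-Glo, 10 min at room temperature) after 48 h compound exposure at 37 °C gave viability of IDH1-knockdown HT-1080 cells. Activity was normalised to DMSO and cell-free wells, then fitted as concentration-response curves.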
# Numbers without * were called inactive; i = inactive; u = inconclusive; x = no result shown. Unless noted, the call rests on the fitted dose curve; in most records, active means well fitted curve in the direction sought with a large enough effect; inconclusive means small, poorly fitted or top-dose-only effect, or another doubt; inactive means no such curve, though single readings can be large; an effect the other way counts as inactive or inconclusive. Unless noted, on the % scale 0 is the no-effect control and ±100 the full control effect.
SMILES,TDP1 cell CPT,HT1080NT lethal,IL-1B inflam inh,DT40 TDP1 no CPT,HT1080 IDH1KD tx
O=C(NCCC(=O)N1CCN(c2cccc(Cl)c2)CC1)c1ccc(Br)cc1,u,-3%,-55*,u,u
COc1ccccc1CNC(=O)C1CCN(S(=O)(=O)c2ccc3nc4c(c(C(=O)O)c3c2)CCCC4)CC1,0%,11%,-5,29%,12%
CN1C(=O)/C(=C/c2ccccc2Cl)Sc2ccc(C(=O)NCc3cccnc3)cc21,u,u,-69*,u,u
Cc1ccnc(NS(=O)(=O)c2ccc(NS(=O)(=O)c3ccc([N+](=O)[O-])cc3)cc2)n1,-6%,16%,28,-20%,12%
Cc1oc2c(c(C)cc3oc(=O)c(CC(=O)NCc4ccc(F)cc4)c(C)c32)c1C,-8%,x,x,-1%,x
COCCCNC(=S)NCCNc1nc2c(C)c(C)ccc2cc1C#N,-19%,-17%,-16,u,1%
Cc1cccc(NC(=O)CS(=O)(=O)c2cn(CC(=O)N3CCOCC3)c3ccccc23)c1,0.52µM*,0%,-18,2.3µM*,16%
O=C(c1ccc(S(=O)(=O)c2ccccc2Cl)c([N+](=O)[O-])c1)N1CCCCCC1,21µM*,-3%,-73*,18µM*,-18%
CCOc1ccccc1NC(=O)C1=C(C)Nc2ncnn2C1c1ccccn1 (configuration not stated),-1%,x,x,0%,x
COC(=O)c1c(-c2cccs2)csc1NC(=O)c1cc(OC)c(OC)c(OC)c1,9.2µM*,x,x,5.8µM*,x
Cc1ccc(Nc2nc(N)nc(CN3CCN(C(=O)c4ccco4)CC3)n2)cc1Cl,u,-6%,-23,u,-8%
COc1ccc(NC(=O)c2oc3ccccc3c2NC(=O)C(C)(C)C)cc1,u,-1%,-55*,u,u
CCCCN1CC(COCc2ccccc2)Oc2cccc(Oc3ccc(C)cc3)c2S1(=O)=O (configuration not stated),8.2µM*,u,16,7.3µM*,-3%
COCCCn1c(-c2cccc(Cl)c2)nc2c1c(=O)[nH]c(=O)n2Cc1ccccc1,u,-2%,12,7.3µM*,-1%
COc1ccc(-c2cc(NC(C)=O)c3ncc(-c4cccc(C(F)(F)F)c4)n3c2)c(OC)c1,u,-29%,-5,u,u
NC(=O)[C@H]1CC2(CC(c3cccc(NC(=O)COc4ccc(Cl)cc4)c3)=NO2)CN1C(=O)Cc1ccc([N+](=O)[O-])cc1 (some centres not stated),13µM*,u,u,16µM*,-16%
CCOC(=O)C1=C(C)N(c2ccccc2)C(=O)/C1=C\c1cccs1,u,-1%,u,u,5%
COc1ccc(N2CCN(C(=O)C3CCN(S(=O)(=O)c4cccc5nonc45)CC3)CC2)cc1,u,x,x,16µM*,x
CCn1c(/C=C/c2cc(Br)ccc2O)nc2ccccc2c1=O,u,-18%,-58*,u,-23%
COc1ccc(-c2cccc(NC(=O)COc3ccc(Cl)cc3)c2)nn1,-23%,-1%,13,-14%,-2%
CC1CCCC(C)N1C(=O)COC(=O)C(Cc1ccccc1)NC(=O)c1cccs1 (configuration not stated),u,-4%,14,-1%,0%
CC(C)Oc1cccc(C(=O)C2CCCN(Cc3cccn3-c3ccccn3)C2)c1 (configuration not stated),u,23µM*,-92*,u,21µM*
Cc1noc2ncnc(NCc3ccc(Cl)cc3)c12,13µM*,x,x,16µM*,x
CCOC(=O)c1c(C)c(-c2ccccc2)n(CC(=O)Nc2cccc(F)c2)c1C,5%,x,x,u,x
CCCC(CCC)C(=O)Nc1c[nH]c(=O)[nH]c1=O,-5%,-1%,21,0%,-2%
SMILES,TDP1 cell CPT,HT1080NT lethal,IL-1B inflam inh,DT40 TDP1 no CPT,HT1080 IDH1KD tx
CNS(=O)(=O)c1cccc(C(=O)OCC(=O)/C=C2/N(C)c3ccccc3C2(C)C)c1,21µM*,-18%,11,18µM*,-26%
Cc1nc2ccccc2c(=O)n1CCc1ccccc1,u,11%,38,u,11%
N#Cc1cccc(NC(=O)N2CCC3(CC2)CCN(C(=O)c2ccco2)CC3)c1,-16%,x,x,u,x
O=C(NCCO)c1cccc2c1C(=O)c1ccccc1-2,-25%,14%,-25,u,25%
Cn1cc(-c2csc(C(C)(O)c3cccnc3)n2)cn1 (configuration not stated),-15%,1%,7,-5%,9%
CC(C)N(C(=O)[C@H]1C[C@H](CC(=O)NCCCN(C)C)C(=O)N2CCc3c([nH]c4cc(CCC(=O)N(C)C)ccc34)[C@]12C)C(C)C,11%,14%,15,16%,10%
CC(C)CCSc1nc2c(c(=O)n(C)c(=O)n2C)n1Cc1ccccc1Cl,6%,x,x,-17%,x
CC(=O)Nc1ccc(S(=O)(=O)N(Cc2cc3ccc(C)cc3[nH]c2=O)CC2CCCO2)cc1 (configuration not stated),-21%,5%,-9,u,13%
CC(=O)NCCc1nc2ccccc2n1CCCCOc1ccc(Cl)cc1,21µM*,x,x,15µM*,x
Cc1cccc(NC(=O)Cn2c(=O)ccc3cc(S(=O)(=O)N4CCCC4)ccc32)c1C,u,x,x,16µM*,x
Cc1cc2nc(-c3ccc(F)cc3)c(CC(C)(C)C)n2c(C)c1Br,26µM*,u,42,21µM*,u
C=CCNC(=S)NNC(=O)c1ccc(OCCCC)cc1,-13%,1%,8,-25%,-1%
Cn1c(OCc2cccnc2)nc2c1c(=O)n(Cc1ccc(Cl)cc1)c(=O)n2C,12µM*,2%,18,18µM*,-7%
Cc1cc(NC(=O)COc2c(C)cccc2C)no1,u,19%,-1,1%,-1%
CC(C)(C)c1ccc(-n2ncc3c2CCCC3NC(=O)C2=NNC(=O)CC2)cc1 (configuration not stated),u,1%,108,u,-14%
CCn1cc(Cl)c(C(=O)N2N=C(c3ccc4ccccc4c3)CC2c2ccccc2O)n1 (configuration not stated),u,u,u,15µM*,u
NC(=O)c1cccc(Nc2nc(C(N)Cc3ccc(C(F)(F)F)cc3)cs2)n1 (configuration not stated),6.5µM*,7.3µM*,-28,10µM*,u
CCc1ccc(NC(=O)CC2C(=O)N(c3ccc(C)cc3)C(=O)N2C2CCCC2)cc1 (configuration not stated),u,x,x,21µM*,x
COc1ccccc1CC1CC(=O)N(c2ccc([N+](=O)[O-])cc2)C1=O (configuration not stated),-4%,1%,4,-23%,-3%
Cc1ccc2nc(-c3cc(NC(=O)c4ccc5c(c4)OCCO5)ccc3Cl)oc2c1,u,x,x,16µM*,x
